Compounds with a hit are over-represented: about 3.2% of the library has one in this group of screens.
AmpC detergent: AmpC beta-lactamase inhibition with detergent present; Potency, µM (highest dose often 114 µM), usual class: inhibitors; actives 0.041% (n = 370,000); AmpC hydrolysis of nitrocefin, absorbance 480 nm, 0.01% Triton; note: nearly all actives have a fitted effect of over 25% in size
Target sequence (P00811 whole entry, looked up): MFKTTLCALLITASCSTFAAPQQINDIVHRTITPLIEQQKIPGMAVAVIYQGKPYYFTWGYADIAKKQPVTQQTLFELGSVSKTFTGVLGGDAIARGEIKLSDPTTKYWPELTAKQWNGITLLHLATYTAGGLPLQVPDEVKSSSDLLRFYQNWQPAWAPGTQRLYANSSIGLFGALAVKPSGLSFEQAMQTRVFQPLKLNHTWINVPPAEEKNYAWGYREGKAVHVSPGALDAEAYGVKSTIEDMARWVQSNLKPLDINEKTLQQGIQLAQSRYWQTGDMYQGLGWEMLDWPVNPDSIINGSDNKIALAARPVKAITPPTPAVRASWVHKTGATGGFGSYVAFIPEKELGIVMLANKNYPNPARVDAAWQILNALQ
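AmpC (5.3 nM in the dispensed reagent) in 20 mM phosphate pH 7.0 with 0.01% (detergent screen) or 0.0001% Triton X-100 was preincubated with compounds for 15 min at room temperature. Nitrocefin was then added from an 800 uM solution, and hydrolysis was followed at 480 nm.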
AmpC inh no detg: inhibitors of E. coli AmpC beta-lactamase without detergent. P00811. AmpC nitrocefin hydrolysis, absorbance 480 nm, 0.0001% Triton. Potency, µM (highest dose often 57.1 µM), usual class: inhibitors. actives 0.52% (n = 330,000); note: nearly all actives have a fitted effect of over 20% in size
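20 mM phosphate pH 7.0 + 0.01% (detergent screen) or 0.0001% Triton X-100; 5.3 nM AmpC reagent; cpd preinc 15 min RT; nitrocefin (800 uM stock) to start; A480 q20 s × 4 min; Activity was normalised to no-enzyme and no-compound control wells.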
RE007 growth inh: less growth of the S. pombe RE007 Vpr strain; S. pombe RE007 Vpr strain, BacTiter-Glo ATP luminescence, 24 h; Potency, µM (highest dose often 92.2 µM), hits mostly inhibitors; actives 0.21% (n = 360,000); AID 651644; active = well fitted falling curve with a large enough effect; inconclusive = small, poorly fitted or top-dose-only effect; inactive = no such curve, though single readings can be large or run the other way; note: nearly all actives have a fitted effect of over 50% in size
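Fission yeast RE007 carrying one integrated HIV-1 vpr copy, seeded at OD 0.01 in PMG+AL medium with 23 nL pinned compound. Grown 24 h at 30 degrees; viability read by BacTiter-Glo luminescence after 5 min.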
AMA1 RON2 block: disrupts binding of P. falciparum AMA1 to RON2; AlphaScreen AMA1-biotinylated RON2 peptide binding; Potency, µM (doses to about 58.2 µM), most hits filed as inhibitors; actives 0.2% (n = 360,000); AID 720542; note: nearly all actives have a fitted effect of over 45% in size
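AMA1 (3D7) with his tag at 25 nM final met compounds first, then biotinylated RON2 peptide at 25 nM; detection used donor plus acceptor beads, 10 µg/mL apiece, read by AlphaScreen after 30 min at room temperature.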
Sm TGR inh: blocks Schistosoma mansoni thioredoxin glutathione reductase; Q962Y6; purified TGR, DTNB reduction, TNB absorbance 405 nm; Potency, µM (doses to about 114 µM), usual class: inhibitors; actives 3% (n = 360,000); AID 485364; note: nearly all actives have a fitted effect of over 60% in size
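Kinetic colorimetric format: TGR-catalysed, NADPH-driven DTNB reduction monitored via TNB absorbance. Enzyme dispensed at 20 nM; compound exposure 15 min at room temperature before reaction start.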
Each line names hits and unclear results; the compound was inactive in the other large screens. Unless noted, calls come from the whole dose curve; as a rule, active = well fitted curve in the direction sought with a large enough effect; inconclusive = small, poorly fitted or top-dose-only effect, or another doubt; inactive = no such curve, though single readings can be large; an effect the other way counts as inactive or inconclusive.

Cn1c(=O)c(C(=O)NNC(=O)c2ccc(Br)cc2)c(O)c2ccccc21	RE007 growth inh 28µM
Cc1nn2c(=O)cc(COC(=O)c3ccc(F)cc3)nc2s1	none (no result: AmpC inh no detg, RE007 growth inh, AMA1 RON2 block)
CN(Cc1ccccc1)C1CC(=O)N(c2ccc(C(=O)O)cc2)C1=O (stereo unspecified)	Sm TGR inh 20µM
CC(=O)OCC1=C(C(=O)O)N2C(=O)C(NC(=O)COc3ccc(F)cc3)C2SC1 (stereo unspecified)	Sm TGR inh 14µM
Cc1cnc(C)c(N2CCN(Cc3nc(-c4cccc(F)c4F)oc3C)CC2)n1	Sm TGR inh 35µM
Nc1cccc2nsnc12	Sm TGR inh 35.5µM
CC(C)C(=O)Nc1ccc(N2CCN(c3ccc(F)cc3)CC2)cc1	none
CCOC(=O)c1cc(=O)n2nc(-c3ccccc3F)nc2s1	Sm TGR inh 10µM
O=C(Cn1ncc(Cl)c(Cl)c1=O)N1CCc2ccccc21	Sm TGR inh 16µM
O=C(CSc1nc2ccccc2nc1Cc1ccccc1F)Nc1cccc(C(F)(F)F)c1	AmpC detergent inconclusive, Sm TGR inh 79µM (no result: AmpC inh no detg, RE007 growth inh, AMA1 RON2 block)
CC1=C(C(N)=O)C(c2cccc(Br)c2)n2nc(SCc3ccccc3Cl)nc2N1 (stereo unspecified)	none (no result: AmpC inh no detg, RE007 growth inh, AMA1 RON2 block)
O=C(COC(=O)c1ccc(O)cc1)Nc1cccc(S(=O)(=O)N2CCCCC2)c1	AmpC inh no detg 8.9µM
Cc1cccc(NC(=O)c2ccc([N+](=O)[O-])s2)n1	RE007 growth inh 16µM
COc1ccccc1CNC(=O)CCS(=O)(=O)c1cccs1	Sm TGR inh 35µM
Cc1cc(C)cc(OCC(=O)N2N=C(C(F)(F)F)CC2(O)C(C)(C)C)c1 (stereo unspecified)	Sm TGR inh 50µM
COc1ccc(OC)c(C2C(C(N)=O)=C(C)Nc3nc(CCCO)nn32)c1 (stereo unspecified)	AmpC detergent inconclusive, AmpC inh no detg 1.6µM
Cc1ccc(-c2nc3cc(Cl)ccc3o2)cc1NC(=O)c1cc2ccccc2o1	none (no result: AmpC inh no detg, RE007 growth inh, AMA1 RON2 block)
COc1ccc(-n2c(=O)c3c(C)c(C)sc3n(CC(=O)NCc3ccc(C)cc3)c2=O)c(OC)c1	none (no result: AmpC inh no detg, RE007 growth inh, AMA1 RON2 block)
COc1ccc(C2/C=C\CN(S(=O)(=O)c3ccc(C)cc3)[C@H](Cc3ccccc3)C(=O)N2Cc2ccc(F)cc2)cc1 (stereo partly specified)	Sm TGR inh 28µM
O=C1CC(N2CCN(c3nc4ccccc4s3)CC2)C(=O)N1Cc1cccs1 (stereo unspecified)	AmpC detergent inconclusive, Sm TGR inh 11µM
COc1cccc(NC(=O)Cn2c(=O)n(-c3ccc(C)cc3)c(=O)c3ccc(C(=O)NCc4ccco4)cc32)c1	none (no result: AmpC inh no detg, RE007 growth inh, AMA1 RON2 block)
Cc1ccc(C)c(N2CCN(C(=O)CN3C(=O)COc4ccc(S(=O)(=O)N5CCC(C)CC5)cc43)CC2)c1	none (no result: AmpC inh no detg, RE007 growth inh, AMA1 RON2 block)
O=C(O)COc1ccc2c(c1)O/C(=C\c1ccco1)C2=O	Sm TGR inh 22.4µM
Cc1cc(S(=O)(=O)NCC(c2ccco2)S(=O)(=O)c2cccs2)ccc1F (stereo unspecified)	Sm TGR inh inconclusive (no result: AmpC inh no detg, RE007 growth inh, AMA1 RON2 block)
COC(=O)c1ccc(NC(=O)CCc2c(C)nn(-c3ccc(N4CCOCC4)nn3)c2C)cc1	none (no result: AmpC inh no detg, RE007 growth inh, AMA1 RON2 block)
O=C(Cn1nnc(-c2ccccc2F)n1)NCc1ccco1	Sm TGR inh 44.7µM
Cc1cccc(-c2nc(SCC(=O)N(C)c3ccccc3)c3c(=O)n(C)c(=O)n(C)c3n2)c1	none (no result: AmpC inh no detg, RE007 growth inh, AMA1 RON2 block)
COc1ccc(C(C)=O)c(Oc2nc(CN3CCOCC3)nc3scc(-c4cccs4)c23)c1	none
COc1ccccc1NC(=O)CSc1ccc(-c2ccco2)nn1	Sm TGR inh 20µM
Cc1ccc(NC(=O)c2cc(-c3ccc(C)o3)nc3ccccc23)cc1	RE007 growth inh 25.1µM, Sm TGR inh 25.1µM
Cc1ccc(C)c(NC(=O)CSc2ccc(-c3ccco3)nn2)c1	Sm TGR inh 13µM
CCCCCOc1ccc(N2C(=O)CC(N(O)c3ccccc3)C2=O)cc1 (stereo unspecified)	AmpC detergent inconclusive, AmpC inh no detg 20µM
COc1ccc(S(=O)(=O)Cc2ccc(C(=O)N3CCN(Cc4ccccc4)CC3)o2)cc1	Sm TGR inh inconclusive
O=c1c2cn[nH]c2nc(SCc2ccccc2F)n1-c1ccc(Br)cc1	AmpC detergent inconclusive, AmpC inh no detg 11µM
CCOc1ccccc1NC(=O)C1CCN(S(=O)(=O)c2cc(Br)cc3c2N(C(C)=O)CC3)CC1	none (no result: AmpC inh no detg, RE007 growth inh, AMA1 RON2 block)
CCN1C(Nc2ccccc2)=NC[C@@H]1Cc1ccccc1	AmpC detergent inconclusive, Sm TGR inh 25.1µM
CCOC(=O)CC(=O)CSc1nc2ccsc2c(=O)n1Cc1ccccc1	none (no result: AmpC inh no detg, RE007 growth inh, AMA1 RON2 block)
O=C(NCc1ccccn1)c1ccc(CS(=O)(=O)Cc2ccc(Cl)cc2)o1	AmpC detergent inconclusive, Sm TGR inh 28µM
O=C(Nc1cc(Cl)cc(Cl)c1)c1cc(S(=O)(=O)N2CCC3(CC2)OCCO3)ccc1F	none (no result: AmpC inh no detg, RE007 growth inh, AMA1 RON2 block)
O=Cc1ccc(Sc2nnc(-c3ccccc3)o2)c([N+](=O)[O-])c1	AmpC detergent inconclusive, RE007 growth inh inconclusive, AMA1 RON2 block inconclusive, Sm TGR inh 11.2µM
COc1cc2ccccc2cc1C(=O)Nc1cccc(-c2nc3cc(C)c(C)cc3o2)c1	none (no result: AmpC inh no detg, RE007 growth inh, AMA1 RON2 block)
Cc1ccc(-n2nc(C)c3c(C)cc(=O)n(CC(=O)Nc4cccc(C)c4C)c32)cc1	none (no result: AmpC inh no detg, RE007 growth inh, AMA1 RON2 block)
COc1cc(/C=C2\SC(=O)N(c3ccccc3Cl)C2=O)cc([N+](=O)[O-])c1O	RE007 growth inh 35µM
Cc1ccc(N2C(=O)[C@@H]3[C@H](C2=O)[C@H]2C=CC=NN2[C@@H]3C(=O)Nc2ccc(Cl)cc2)cc1	none
CCOc1ccc2[nH]c(=O)c(C(c3nnnn3Cc3ccco3)N3CCN(C)CC3)cc2c1 (stereo unspecified)	Sm TGR inh inconclusive
CC(C)Sc1ncc(Cl)c(C(=O)Nc2nc3ccc(S(C)(=O)=O)cc3s2)n1	none (no result: AmpC inh no detg, RE007 growth inh, AMA1 RON2 block)
COc1ccc(-c2noc(CSc3nnc(Cc4ccccc4)n3-c3ccccc3)n2)cc1OC	none (no result: AmpC inh no detg, RE007 growth inh, AMA1 RON2 block)
CC(=O)/C=C/c1ccc2ccccc2n1	RE007 growth inh 25µM, Sm TGR inh 89µM
CCOC(=O)c1c(NC(=O)CCCOc2ccc(C(C)(C)C)cc2)sc2c1CCCC2	none (no result: AmpC inh no detg, RE007 growth inh, AMA1 RON2 block)
O=C(O)C1Nc2c(C(F)(F)F)ccc(Cl)c2C2C=CCC12 (stereo unspecified)	Sm TGR inh inconclusive (no result: RE007 growth inh)
CCc1ccc(CN2CCN(Cc3ccc(SC)cc3)CC2)cc1	AMA1 RON2 block 13µM
CCc1nnc(NS(=O)(=O)c2ccc(NC(=S)NC(=O)c3cccnc3)cc2)s1	Sm TGR inh 18µM
O=C(O)CSc1nc2ccccc2nc1Cc1ccccc1F	none
CCC(C)NC(=O)c1ccc2c(c1)S(=O)(=O)c1ccccc1C2=O (stereo unspecified)	Sm TGR inh 17.8µM
C=CCn1c(SCC(C)=O)nc2scc(-c3ccc(C)o3)c2c1=O	Sm TGR inh 16µM
C=CC1=C(C(=O)O)N2C(=O)C(NC(=O)Cc3ccccc3)C2SC1 (stereo unspecified)	Sm TGR inh 10µM
O=C(Cn1cnc2c(nnn2-c2ccc(F)cc2)c1=O)NCc1ccco1	Sm TGR inh 79.4µM
COc1ccc(NC(=O)c2oc3ccccc3c2NC(=O)Cc2coc3c(C)c(C)ccc23)cc1	none (no result: AmpC inh no detg, RE007 growth inh, AMA1 RON2 block)
COc1cccc(C2C(C(N)=O)=C(C)Nc3nc(CCCO)nn32)c1OC (stereo unspecified)	AmpC detergent inconclusive
COCCCn1c(SCC(=O)Nc2ccc(NC(=O)c3ccco3)c(OC)c2)nc2ccccc2c1=O	Sm TGR inh 40µM
Cc1cccc(NS(=O)(=O)c2ccc3c(c2)CCN3C(=O)C2CC2)c1C	none (no result: AmpC inh no detg, RE007 growth inh, AMA1 RON2 block)

Source: PubChem
